Experimental data published in PubChem BioAssay (NCATS).
Inconclusive results are not listed. Values without a mark were called inactive. The call rests on the fitted dose curve; in most records, active means well fitted cell-killing curve with a large enough effect; inconclusive means small, poorly fitted or top-dose-only effect, or effect the other way; inactive means flat fitted curve, though single readings scatter.

test system: SKOV3; experiment: Primary qHTS to identify gynecologic anti-cancer compounds using libraries of approved drugs and bioactive compounds (AID 1345084); settings: Gynecologic cancer cell panel viability, ATPlite luminescence, 48 h; series mostly up to 57.5 µM; activity change, negative = cytotoxicity: at the top concentration; further: nearly all actives have a fitted effect of over 55% in size
In short: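 In this quantitative HTS, cell killing is estimated from loss of ATP-dependent luciferase light. Cells see five compound concentrations over a 48 h exposure.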
On the % scale 0 is the no-effect control and ±100 the full control effect.

Row | SMILES | activity change, negative = cytotoxicity
1 | CC1(C)C(=O)N2c3ccccc3[C@]3(CC(n4cnc5ccccc5c4=O)C(=O)O3)[C@H]2N1O (some centres not stated) | -8.98% [at 25.3 µM]
2 | CC(=O)OC[C@@]12[C@@H](OC(C)=O)C[C@@H](C)[C@](C)([C@@H]3C[C@H]4C=CO[C@H]4O3)[C@H]1CCC[C@]21CO1 | 5.78% [at 25.3 µM]
3 | COC1CC(=O)C23C(=O)NC(CC(C)C)C2C(C)C(C)=CC3/C=C(\C)CCC1O (configuration not stated) | -19.3% [at 25.3 µM]
4 | CC(=O)c1c(O)cc2cccc3c2c1CC(C)(O)O3 (configuration not stated) | 16.8%
5 | C/C=C(\C)C(=O)O[C@@H](C)[C@H]1CC[C@]2(O)C3CCC4C[C@@H](OC5CC(OC)C(OC6CC(OC)C(OC7CC(OC)C(OC8OC(C)C(OC9OC(CO)C(O)C(O)C9O)C(OC)C8O)C(C)O7)C(C)O6)C(C)O5)CC[C@]4(C)C3[C@H](O)[C@@H](O)[C@]12C (some centres not stated) | -4.09% [at 6.55 µM]
6 | C/C=C/C=C/C(CC(=O)O)Nc1ccc(C=O)cc1 (configuration not stated) | 15.1%
7 | C=C1CC[C@H]2[C@@](C)(CCC(O)[C@@]2(C)CO)[C@@H]1C/C=C(/C(=O)O)C(O)CO (some centres not stated) | -0.0827% [at 38.5 µM]
8 | COc1cc(C[C@H]2COC(=O)[C@@H]2Cc2ccc(O)c(OC)c2)ccc1O | 8.55% [at 38.5 µM]
9 | C#Cc1cnc2[nH]c(=O)n(C(CC)CC)c2n1 | 22.1%
10 | N[C@@H](CC(=O)N1CCn2c(nnc2C(F)(F)F)C1)Cc1[nH]nc2c(F)c(F)ccc12 | -0.679%
11 | CC1(C)CCC2(C(=O)OC3OC(COC4OC(CO)C(O)C(O)C4O)C(O)C(O)C3O)CCC3(C)C(=CCC4C5(C)CCC(O)C(C)(C(=O)O)C5CCC43C)C2C1O (configuration not stated) | 21% [at 11.6 µM]
12 | CC(=O)c1c(C)cc(O)cc1O[C@@H]1O[C@H](CO)[C@@H](O)[C@H](O)[C@H]1O | -1.25% [at 38.5 µM]
13 | CC1CC(O)CC(C)(C)C1(O)CCO (configuration not stated) | -1.18%
14 | C(#Cc1cccc(CN2CCOCC2)c1)CCN1CCCCC1 | -5.94%
15 | COC(=O)[C@]12C(=O)C(C)=C(O)[C@@]1(C)C(C)=CC1[C@@]34CC[C@@H](OC(C)=O)C(C)(C)C3[C@H](C[C@]12C)OC4=O (some centres not stated) | 1.8% [at 25.3 µM]
16 | CC(=O)C1CCC2(C)C3=C(CCC12C)C1(C)CCC(=O)C(C)(C)C1CC3 (configuration not stated) | 0% [at 38.5 µM]
17 | N#Cc1ccnc(N2C(=O)CC[C@H]2C(=O)N(c2cncc(F)c2)[C@H](C(=O)NC2CC(F)(F)C2)c2ccccc2Cl)c1 | -0.676%
18 | CC(C)CNC(=O)/C=C/CCCCc1ccc2c(c1)OCO2 | 3.03% [at 38.5 µM]
19 | O=C(c1ccccn1)c1cnn2c(-c3ccncc3)ccnc12 | 10.3%
20 | C=CC(C)(O)CC/C=C(/C)C(=O)OC1C(OC2OCC(OC3OC(CO)C(O)C(O)C3O)C(OC3OCC(O)C(OC4OC(C)C(O)C(O)C4O)C3O)C2O)COC(OC(=O)C23CCC(C)(C)CC2C2=CCC4C5(C)CCC(OC6OC(CO)C(OC7OC(CO)C(O)C(OC8OCC(O)C(O)C8O)C7O)C(O)C6O)C(C)(C)C5CCC4(C)C2(C)CC3O)C1O (configuration not stated) | 24.3% [at 6.55 µM]
21 | Nc1ncnc2c1ncn2[C@H]1CCCO1 | 11.3%
22 | Clc1ccc2c(c1)C1=NCCN1c1c(-c3noc(C4CC4)n3)ncn1-2 | -20.8%
23 | C[C@@H]1O[C@@H](O[C@H]2[C@H](O)[C@@H](C(=O)O)O[C@@H](O[C@H]3CC[C@@]4(C)C(CC[C@]5(C)C4CC=C4C6CC(C)(C)CC[C@]6(C(=O)O)CC[C@]45C)C3(C)C)[C@@H]2O[C@@H]2O[C@H](CO)[C@@H](O)[C@H](O)[C@H]2O)[C@H](O)[C@H](O)[C@H]1O (some centres not stated) | -1.84% [at 11.6 µM]
24 | C=CC1(C)CC(O)C2(CCC3C(C)(C(=O)O)CCCC3(C)C2=O)C1 (configuration not stated) | 29.8% [at 38.5 µM]
25 | C=CC(C)(O)CC/C=C(\C)C(=O)OC1CC2(C(=O)O)CCC3(C)C(=CCC4C5(C)CCC(OC6OC(COC7OCC(O)C(O)C7O)C(O)C(OC7OCC(O)C(O)C7O)C6OC6OC(CO)C(O)C(O)C6OC6OCC(O)C(O)C6O)C(C)(C)C5CCC43C)C2CC1(C)C (configuration not stated) | -0.175% [at 6.55 µM]
26 | O=C(/C=C/c1ccc(O)cc1)OCC1=CC2OC(=O)C3=CO[C@@H](O[C@@H]4O[C@H](CO)[C@@H](O)[C@H](O)[C@H]4O)[C@H]1[C@@H]32 (some centres not stated) | 0% [at 25.3 µM]
27 | CC1OC(OC2C(CO)OC(OCC3OC(OC(=O)C45CCC(C)(C)CC4C4=CCC6C7(C)CCC(OC8OC(C(=O)O)C(O)C(OC9OC(CO)C(O)C(O)C9O)C8O)C(C)(C)C7CCC6(C)C4(C)CC5)C(O)C(O)C3O)C(O)C2O)C(O)C(O)C1O (configuration not stated) | 21% [at 6.55 µM]
